Assay results: PubChem BioAssay AID1159580 (chemical genetic matrix, 2015)
About 2,000 (36%) of roughly 5,500 compounds were called active. Inconclusive results (about 18%) are left out. Some of the results follow. A number with no mark means an inactive call. No stated cut-off is given here; in the data, active means normalized growth mostly below about 0.91 (no sharp cut-off); inconclusive means no clear call, values can overlap the other calls; inactive means mostly above about 0.92.

Assay: chemical genetic growth profiling, strain panel (AID 1159580);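 further: tested at 20 µM; growth read once vehicle control cultures reached saturation at 30 °C; 1 = growth at the plate median or of vehicle wells; lower values mean less growth of the strain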
Settings: S. cerevisiae deletion strains, growth OD

In the case of COc1ccc2c(c1OC)C(=O)O[C@H]2[C@@H]1c2cc3c(cc2CCN1C)OCO3, the normalized growth (locus YAL013W, strain DEP1, active compounds read low) is reported as 1.01, the normalized growth (locus YAL040C, strain CLN3, active compounds read low) is reported as 0.973 and the normalized growth (locus YCL061C, strain MRC1 (second series), active compounds read low) is reported as 1.01. The normalized growth (locus YDR363W, strain ESC2, active compounds read low) was 1.02, the normalized growth (locus YER002W, strain NOP16, active compounds read low) was 1.03 and the normalized growth (locus YGR078C, strain PAC10, active compounds read low) was 0.428 (active). For the same molecule, the normalized growth (locus YMR263W, strain SAP30, active compounds read low) was 1, the normalized growth (locus YNL197C, strain WHI3, active compounds read low) was 1.01 and the normalized growth (locus YNL224C, strain SQS1, active compounds read low) was 0.996. The normalized growth (locus YNL322C, strain KRE1, active compounds read low) was 1.02, the normalized growth (locus YOR083W, strain WHI5 (second series), active compounds read low) was 1.07 and the normalized growth (locus YPL055C, strain LGE1, active compounds read low) was 1.01.
